From PubChem BioAssay
RXFP1 agonist: activates the human relaxin receptor RXFP1. Q9HBX9. HEK293T-RXFP1 cAMP TR-FRET, 30 min; response scale: percent of porcine relaxin response, buffer zero. Potency, µM (top dose mostly 57.5 µM), without a hit: at the top dose activation, actives largely listed as activators. 0.3% of 370,000 active. AID 2676; active = well fitted activation curve with a large enough effect; inconclusive = small, poorly fitted or top-dose-only effect; note: potency is the fitted concentration of half-maximal effect; nearly all actives have a fitted effect of over 60% in size
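cAMP rise read by TR-FRET after 30 min, 37C compound exposure (up to 58 uM) in RXFP1-transfected HEK293 cells with Ro 20174 present. EC50 from Hill-equation fits, with 29 nM porcine relaxin as 100% and buffer as basal.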
RXFP1 antag: antagonists of human relaxin receptor RXFP1; AID 1259400; 0.59% of 350,000 active; activity change, negative = inhibition, % at 57.5 µM; HEK293-RXFP1, relaxin-stimulated cAMP HTRF, 30 min; hits give low values; Q9HBX9;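 active = activity change of -60% or lower, but not beyond a set lower limit; inconclusive = change between -60% and -40%, or beyond the set limit; inactive = change above -40%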
KCNH2 3.1 inh: KCNH2 3.1 (human) potassium channel inhibition; activity change, % (tested at about 1.8 µM); AID 720553; 0.95% of 340,000 active; U2OS KCNH2 3.1, thallium flux FluxOr; hits give low values;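 active = maximum activity change below -70%; inconclusive = maximum activity change from -70% to -50%; inactive = maximum activity change above -50%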;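 note: thallium influx rate constant from kinetic fluorescence after stimulation buffer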
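Measured as rate of thallium-driven FluxOr signal in transduced U2OS cells carrying the 3.1 channel, read kinetically for 2 min upon stimulation; values are rate constants scaled to DMSO control wells.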
pAkt inh: blocks phosphorylation of Akt; activity change, % for hits at 50 µM; 0.32% of 360,000 active; Neuro2A IGF-stimulated pAkt S473 HTRF, 20 min; hits give low values; in the data active = activity change below about -80%; inconclusive = mostly about -51% to -80%
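Single-point screen (50 µM final compound) in Neuro2A cells stimulated 20 min with 6 nM IGF at 37 deg C. After lysis, Ser473-phosphorylated Akt read by HTRF (ex 330 nm, em 615/665 nm) as the 665/615 ratio.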
KCNH2 WT inh: inhibitors of human wildtype KCNH2 potassium channel; U2OS, BacMam KCNH2, thallium flux FluxOr; hits give low values; activity change, % at 1.84 µM; Q12809; 0.37% of 340,000 active;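 active = maximum activity change below -70%; inconclusive = maximum activity change between -70% and -50%; inactive = maximum activity change above -50%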
Target sequence (Q12809 whole entry, looked up): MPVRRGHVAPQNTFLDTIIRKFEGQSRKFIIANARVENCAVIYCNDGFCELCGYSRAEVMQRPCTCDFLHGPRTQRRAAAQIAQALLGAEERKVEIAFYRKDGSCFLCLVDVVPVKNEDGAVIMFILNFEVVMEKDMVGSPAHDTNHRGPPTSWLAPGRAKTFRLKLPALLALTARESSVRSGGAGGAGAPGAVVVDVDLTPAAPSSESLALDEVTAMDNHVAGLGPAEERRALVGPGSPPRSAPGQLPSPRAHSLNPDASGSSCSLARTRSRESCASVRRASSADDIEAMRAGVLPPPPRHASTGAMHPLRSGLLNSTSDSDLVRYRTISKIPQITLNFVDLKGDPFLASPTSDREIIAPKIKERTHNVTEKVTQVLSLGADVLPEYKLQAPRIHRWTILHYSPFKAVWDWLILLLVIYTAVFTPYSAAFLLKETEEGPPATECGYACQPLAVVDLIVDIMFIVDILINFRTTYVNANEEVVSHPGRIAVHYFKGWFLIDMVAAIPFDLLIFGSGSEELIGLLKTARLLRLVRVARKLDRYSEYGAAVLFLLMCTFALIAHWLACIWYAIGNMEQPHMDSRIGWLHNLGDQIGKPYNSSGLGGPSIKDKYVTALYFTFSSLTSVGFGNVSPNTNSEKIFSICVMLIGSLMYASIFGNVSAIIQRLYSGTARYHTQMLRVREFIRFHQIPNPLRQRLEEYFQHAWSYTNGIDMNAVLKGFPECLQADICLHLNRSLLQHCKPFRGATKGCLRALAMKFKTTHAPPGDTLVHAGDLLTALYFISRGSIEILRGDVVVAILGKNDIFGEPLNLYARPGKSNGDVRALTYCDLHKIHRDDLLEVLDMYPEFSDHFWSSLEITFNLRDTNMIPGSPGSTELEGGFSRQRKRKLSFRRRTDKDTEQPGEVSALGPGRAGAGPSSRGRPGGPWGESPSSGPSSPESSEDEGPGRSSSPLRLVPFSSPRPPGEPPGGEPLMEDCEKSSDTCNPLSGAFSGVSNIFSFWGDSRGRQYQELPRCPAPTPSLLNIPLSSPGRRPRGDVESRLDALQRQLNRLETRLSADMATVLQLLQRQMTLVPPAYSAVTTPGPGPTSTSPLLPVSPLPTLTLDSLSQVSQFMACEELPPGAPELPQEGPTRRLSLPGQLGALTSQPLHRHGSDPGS
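U2OS cells transduced with wild-type KCNH2 virus are loaded with FluxOr dye for 45 min, and thallium flux is measured in kinetic reads before and after stimulation buffer. Rate constants are normalized to DMSO controls.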
The depositor's hits bear a star; i = inactive; ? = inconclusive; / = no result shown. In the library only some 1.7% were active in any assay of this set; here they are far more common. % is set by controls: 0 for no effect and ±100 for the full control effect.

SMILES | RXFP1 agonist | RXFP1 antag | KCNH2 3.1 inh | pAkt inh | KCNH2 WT inh
Clc1ccccc1CN1CCN(CCCc2ccccc2)CC1 | 1% | -14 | -78* | i | 17
CCCn1c2ccccc2c2cnn(CC(=O)NC3CCCCC3)c(=O)c21 | 5% | -1 | 8 | i | -226*
CN(CC(=O)Nc1ccc(F)c(F)c1F)C(=O)CCc1nc2sc3c(c2c(=O)[nH]1)CCCC3 | 3% | -63* | 3 | i | 0
Cc1ccc(CNC(=O)C2CCC(=O)N(CCc3cccc(F)c3)C2)cc1 (stereo not drawn) | -2% | -7 | -84* | i | -5
COC(=O)C(C)N(C#N)c1nc(NC(C)C)nc(SC)n1 (stereo not drawn) | 0% | -8 | -4 | i | -14
CCOC(=O)c1sc(NC(C)=O)c(C(=O)OCC)c1C | 3% | 13 | -12 | i | -1
S=c1nccc(-c2cccs2)[nH]1 | -2% | -13 | 7 | i | -6
CC1=CC(c2ccc(Cl)cc2)n2nc(N3C(=O)CCC3=O)nc2N1 (stereo not drawn) | 0% | 34 | -6 | i | -1
C/C(=N/O)c1ccc2c(c1)OCCOCCOc1cc(/C(C)=N/O)ccc1OCCOCCO2 | 1% | 7 | -74* | i | -42
COC(=O)[C@@]1(C)[C@H]2C(=O)N(Cc3ccccc3)C(=O)[C@H]2[C@H]2CN=C(SCC(=O)c3ccccc3)N21 | / | / | -80* | i | -3
O=C(NCCOc1ccccc1-c1ccccc1)c1ccco1 | 1% | -5 | 13 | i | 2
N#Cc1ccccc1/C=N/Nc1nc(-c2ccccc2)c2cc(Br)ccc2n1 | 2% | -4 | -10 | i | 5
O=C1CC(N2CCN(c3ccc(Cl)c(Cl)c3)CC2)C(=O)N1 (stereo not drawn) | 0% | -1 | 9 | -120%* | -32
COc1ccc(-n2ncc(Cl)c(Cl)c2=O)cc1 | 5% | -14 | -18 | i | -2
CN(C)C1=NC[C@H](Cc2ccccc2)N1CCCCc1ccccc1 | -1% | / | -92* | i | 20
Cc1ccc(Cl)cc1N1CCN(CC(O)COCc2ccco2)CC1 (stereo not drawn) | 0% | -5 | / | i | 66
O=C(NCc1n[nH]c(=S)n1-c1cccc(Cl)c1)c1ccc(S(=O)(=O)N2CCCC2)cc1 | -1% | 29 | 0 | / | -36
CCOCCCN(CCC#N)S(=O)(=O)c1ccc(S(=O)(=O)N2CCCC2)cc1 | 0% | 11 | -8 | i | -82*
C[C@]12CCC(=O)C=C1CC[C@H]1[C@@H]3CC[C@](O)(C(=O)CO)[C@@]3(C)C[C@H](O)[C@@]12F | / | -10 | / | / | /
CCN(CC)c1nc2cc(C)ccc2cc1/C=C(\C#N)C(N)=O | 10% | -8 | -22 | i | 11
CC(=O)Nc1ccc(C(=O)OCC(=O)Nc2ccccc2Sc2ccccc2)cc1 | 1% | -1 | -79* | i | -21
Cc1nn(C(=O)CCCC(=O)NCc2ccccc2)c2ccccc12 | 5% | 2 | 9 | / | 36
CCCCCCCNC(=O)C1(CC2CC(c3cccc(Br)c3)=NO2)CCN(C(=O)c2ccccc2)CC1 (stereo not drawn) | -1% | / | ? | i | -71*
Cn1nnnc1SCC(=O)NCCc1ccc(Cl)cc1 | 1% | -18 | -3 | i | -7
COCCCNC(=O)c1cn(C)c(=O)c2c1c1ccccc1n2C | 3% | 4 | 24 | i | -2
SMILES | RXFP1 agonist | RXFP1 antag | KCNH2 3.1 inh | pAkt inh | KCNH2 WT inh
CCOC(=O)C1(Cc2ccccc2C(F)(F)F)CCN(C2CCN(C(C)=O)CC2)CC1 | 1% | -63* | -1 | i | 11
Cc1ccc(N=C2NC(=O)/C(=C\c3ccco3)S2)cc1 | -1% | -16 | -5 | i | -8
CS(=O)(=O)c1ccc(Cl)c(NC(=O)CN2CCN(S(=O)(=O)/C=C/c3ccccc3)CC2)c1 | / | -2 | -84* | i | 26
O=[N+]([O-])c1cccc(-c2nnc(C3CC3)o2)c1 | -1% | -8 | -3 | i | -16
Cc1ccc(NC(=O)c2sc3ccccc3c2Cl)cc1 | ? | -3 | / | / | /
Cc1cc(C)n2nc(C(=O)Nc3ccc4c(c3)OCCO4)nc2n1 | 14µM* | 16 | 11 | i | -3
